# Cy5 interf NS3h: enhances or quenches Cy5 fluorescence in NS3h assay | AID 720488 | Cy5-dT15 DNA with NS3h, fluorescence interference; actives lie on both sides; signal over control mean, under 1 quenches | fluorescence interference ratio at 100 µM | 16,000 compounds, 6% hits;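 active = compound fluorescence over control fluorescence at most 0.8, a quencher, or at least a set upper limit, an enhancer; inactive = ratio between 0.8 and the set upper limit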
# NS3h inh CB: hepatitis C NS3 helicase inhibition, primary screen; NS3h Cy5-dT15 DNA binding, fluorescence polarization; inhibition, % at 100 µM; 16,000 compounds, 1.6% hits;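 active = inhibition above the average over every tested compound plus 3 SD, cut at about 40% in these data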
# Numbers without * were called inactive. Sampled rows, rich in hits. Any-hit rate of the full collection: about 6.8%.
SMILES,Cy5 interf NS3h,NS3h inh CB
CS(=O)(=O)N1CCN(C(=O)c2ccccc2F)CC1,0.7*,8
O=C(Nc1ccc(-c2nc3ccccc3s2)c(O)c1)c1ccc(-c2cccc([N+](=O)[O-])c2)o1,0.56*,-61
COc1cc(C2C3=C(CC(C)(C)CC3=O)OC3=C2C(=O)CC(C)(C)C3)ccc1OCc1ccc([N+](=O)[O-])cc1,0.8*,10
COc1ccc(N(CC(=O)Nc2ccccc2Cl)S(=O)(=O)c2ccc(C)cc2)c(OC)c1,1.2*,-1
NC(=O)c1ccc(NC(=O)c2ccccc2[N+](=O)[O-])cc1,0.97,-7
CCOc1cc(C(=O)Nc2ccc(F)cc2)cc(OCC)c1OCC,0.71*,17
O=C(CSc1nnc(-c2ccc(Cl)cc2Cl)o1)Nc1ccccc1,1,1
CCOc1ccc(C(=O)Nc2ccc(C)cc2[N+](=O)[O-])cc1Cl,1,7
CCCC(O)=C1C(=O)CC(C)(C)CC1=NCCO,0.88,16
CCOc1ccc(NC(=O)C(=O)Nc2cccc(C(F)(F)F)c2)cc1,0.98,-4
O=C1C(=O)N(c2ccccc2Br)C(=O)N1c1cccc(Cl)c1,0.7*,19
O=C(Nc1ccc(F)cc1)c1ccc([N+](=O)[O-])cc1,1.1,-11
Cc1ccc(NCCC(=O)c2cccc([N+](=O)[O-])c2)cc1Cl,1,9
COc1cc(/C=C2/SC(=S)N(CC(=O)Nc3cccc(C(=O)O)c3)C2=O)cc(OC)c1OC,1,15
COc1ccc(C(=O)/C=C/Nc2ccccc2NS(=O)(=O)c2ccc([N+](=O)[O-])cc2)cc1OC,0.97,5
CCCC(=O)Nc1cc(OC)ccc1OC,0.74*,16
NC1=NC(=O)/C(=C/c2ccc(Cl)cc2)S1,1.2,18
COc1cc(C=O)ccc1Oc1ncnc2sc3c(c12)CCCC3,1.1,-4
COc1ccccc1NC(=O)/C(=C\c1cccs1)NC(=O)c1ccc(C(C)(C)C)cc1,0.89,1
Cc1ccc(C(=O)CSc2nc(O)cc(=O)[nH]2)c(C)c1,1,-1
CCOC(=O)c1c(C)oc2ccc(OC(=O)c3cccc([N+](=O)[O-])c3)cc12,0.87,15
COc1cccc(/C=C2/C(=O)NC(=O)N(c3cc(C)cc(C)c3)C2=O)c1O,1.1,16
COc1ccc(CCN2C(=O)/C(=C/c3c(NCCCn4ccnc4)nc4c(C)cccn4c3=O)SC2=S)cc1OC,0.89,7
O=[N+]([O-])c1ccc(-c2noc(-c3ccccc3Br)n2)cc1,0.76*,-9
CCc1ccc(NC(=O)CSc2nnc(-c3ccco3)n2-c2ccccc2)cc1,0.8*,-4
SMILES,Cy5 interf NS3h,NS3h inh CB
Cc1ccc(C(=O)O/N=C(/N)c2ccc(Cl)cc2)cc1[N+](=O)[O-],0.96,-2
O=C1/C(=C/c2ccc(-c3ccc([N+](=O)[O-])cc3)o2)SC(=S)N1Cc1ccccc1,0.96,-6
CCCCC/C(=N/NC(=O)c1cccnc1)c1ccccc1,0.9,0
O=C(CSc1nc2ccc([N+](=O)[O-])cc2[nH]1)Nc1ccc2c(c1)OCO2,0.6*,12
CC(=O)c1ccc(NC(=O)c2cc3nc(-c4ccc(Br)cc4)cc(C(F)(F)F)n3n2)cc1,0.78*,10
O=C(Oc1cccc(C(=S)N2CCOCC2)c1)c1ccc([N+](=O)[O-])cc1,0.66*,20
COC(=O)COc1ccc(/C=C2/C(=O)N(c3ccccc3)N=C2C)cc1,1.1,10
O=C(O)CCN1C(=O)/C(=C/c2cccc(OCc3ccccc3)c2)SC1=S,1.1,18
CC(O)c1cccc(NC(=O)c2cnn3c2NC(c2ccco2)CC3C(F)(F)F)c1 (centres undefined),0.49*,17
Cc1ccc(S(=O)(=O)N2CCN(Cc3ccccc3)CC2)cc1[N+](=O)[O-],0.98,2
COc1cc(C2CC(C(F)(F)F)n3ncc(C(=O)N4CCN(Cc5ccccc5)CC4)c3N2)cc(OC)c1OC (centres undefined),1,5
COc1ccc(/C=C2\C(=O)NC(=O)N(c3cc(C)cc(C)c3)C2=O)cc1,1.1,21
CC(C)CNC(=O)/C(=C/c1ccc(F)cc1)NC(=O)c1ccccc1,0.95,12
COCCNC(=O)c1ccc(CN(c2ccccc2)S(C)(=O)=O)cc1,0.72*,18
Cc1ccc(OCCOCCOc2ccc(Cl)cc2/C=C2/SC(=S)NC2=O)cc1,0.97,23
Cc1cc(C)cc(N2C(=O)NC(=O)/C(=C\c3ccc(Cl)cc3)C2=O)c1,1.1,14
COc1cc(/C=N\N2C(=O)CSC2=S)ccc1OCCOc1cc(C)ccc1C(C)C,1.2*,6
O=[N+]([O-])c1ccc(N2CCN(CCO)CC2)cc1NCCc1ccccc1,0.96,8
COc1cc(NC(C)=O)c(Cl)cc1NC(=O)c1ccccc1,1,4
COc1ccc(C(CC(=O)c2ccccc2)S(=O)(=O)c2ccc(C)cc2)cc1 (centres undefined),0.64*,14
COc1cc(/C=C/C(=O)c2c(-c3ccccc3)c3cc(Cl)ccc3[nH]c2=O)cc(OC)c1OC,0.92,7
COC(=O)c1ccccc1NC(=O)c1ccccc1NC(=O)c1ccc(OC)cc1,1,9
CC(=O)C12c3ccccc3C(c3ccccc31)C1C(=O)N(c3cccc(C(=O)O)c3)C(=O)C12 (centres undefined),0.93,8
Cc1cc(Cl)ccc1NC(=O)c1ccc(I)cc1,0.9,12
CCOC(=O)c1ccc(N2C(=O)c3ccc(C(=O)Nc4ccccc4C(=O)O)cc3C2=O)cc1,1,19
SMILES,Cy5 interf NS3h,NS3h inh CB
Nc1nnc(SCc2ccc([N+](=O)[O-])cc2)s1,0.72*,11
CC(=O)Nc1ccc(C(=O)N2CC(C)CC(C)C2)cc1 (centres undefined),0.69*,4
Cc1c(Cl)cccc1NC(=O)c1cc2nc(-c3cccs3)cc(C(F)(F)F)n2n1,1.1,-10
Cc1cc(=O)n2[nH]c(-c3cccc(F)c3)cc2n1,1.1,-8
O=C(Nc1cccc(Br)c1)c1ccc(Cl)c([N+](=O)[O-])c1,1.1,13
Cc1ccc(-c2nc3cc(Cl)ccc3o2)cc1NC(=O)c1ccc2c(c1)OCCO2,1.2,-4
O=C1NC(=S)N(c2ccc(F)cc2)C(=O)C1=Cc1ccc([N+](=O)[O-])s1,0.88,43*
O=C1C2C3C=CC(CC3)C2C(=O)N1/N=C\c1ccc(I)o1 (centres undefined),1,-2
CCCc1c(C)[nH]c2c(OC)cccc2c1=O,1,0
COc1ccc(/C=C/C(=O)NCC2CCCO2)cc1Br (centres undefined),1.1,4
O=C1C2C3CCC(O3)C2C(=O)N1c1cccc([N+](=O)[O-])c1 (centres undefined),0.9,0
NC(=O)c1nn2c(c1Cl)NC(c1cccs1)CC2C(F)(F)F (centres undefined),0.67*,0
CC(=O)c1ccc(N2C(=O)c3c(Cl)c(Cl)c(Cl)c(Cl)c3C2=O)cc1,0.7*,9
O=C(Cc1ccccc1)Nc1ccc(C(=O)Nc2nccs2)cc1,0.68*,21

# Assay outcomes as filed in PubChem.
